“And” between values parts separate entries of the source, which are not always exact repeats. Equal entries are not always repeated. About 64,000 (15%) of roughly 420,000 compounds were called active. Roughly 27% stayed inconclusive and do not appear here. Shown is part of a subset that was picked to be rich in actives. Entries that show only a call come without a potency. Values without a mark were called inactive. The call rests on the fitted dose curve; in most records, active means well fitted inhibition curve with a large enough effect; inconclusive means small, poorly fitted or top-dose-only effect; inactive means flat fitted curve, though single readings scatter.
Potency means the concentration at half of the fitted maximal effect.

A short description of the assay: qHTS for Inhibitors of human tyrosyl-DNA phosphodiesterase 1 (TDP1): qHTS in cells in absence of CPT. Further: nearly all actives have a fitted effect of over 55% in size. To be noted: DT40 Tdp1-/- hTDP1 cells, no CPT, ATP luminescence, 48 h; series mostly up to 46.2 µM. From the text:
Human tyrosyl-DNA phosphodiesterase 1 (TDP1) is a novel repair gene, and we propose to use it as a new target for anticancer drug development. TDP1 is not an essential protein, but under treatment with topoisomerase I poison (camptothecin: CPT), TDP1 works as a critical factor for cell survival. To directly identify novel TDP1 inhibitors active in a cellular environment, we have knocked-out the Tdp1 gene in chicken DT40 cells (Tdp1-/-) and generated a complemented counterpart cells that contains a stable transfection of the human TDP1 gene (Tdp1-/-;hTDP1 cells). For the primary screen, Tdp1-/-;hTDP1 cells will be exposed to small molecules in the presence or absence of CPT, and their growth kinetics will be evaluated after 48 hours by measuring ATP activity. […] The hit compounds will then be evaluated in the presence or absence of CPT using Tdp1-/- cells. […] In tertiary assays, biochemical gel-based assays will be used to assess whether the hit compounds specifically target TDP1.
To this end, we have screened this cell line against the MLSMR in two primary screens. In one screen we add CPT and in the other we screen in the absence of CPT; this AID represents the screen where CPT was absent.
NIH Chemical Genomics Center [NCGC]
NIH Molecular Libraries Probe Centers Network [MLPCN]
Assay Submitter (PI): Yves Pommier, NCI
DT40-hTDP1 cells without 20 nM Camptothecin (add 20 microL of DMSO in 1 L of cell culture medium) were dispensed at 400 cells/5microL/well in tissue culture treated 1536-well white wall/solid bottom assay plates (Greiner Bio-One North America, NC, U.S.A.) using a Multidrop Combi 8 channel dispenser (Thermo Fisher, Waltham, MA, USA). 23 nL compounds and controls were transferred using the pin tool (Kalypsys, San Diego, CA, USA) to the assay plates. The assay plates were then incubated at 37 masculineC for a minimum 48 hr. Three microL of Cell Titer Glo solution was added to the plates and incubated at RT in dark for 30 min. Luminescence was read using ViewLux (Perkin Elmer) with 1 sec exposure slow speed, high gain and 2x binning.
For orientation: In qHTS, concentration-response curves come from the screen itself.
For the compound `c1cncc(CNCCc2c[nH]c3ccccc23)c1`, the Potency result is “inactive”.
Same read-out and setting: the entry for `C=CC12CN(C)[C@@H]3C4CO[C@H](C[C@H]41)[C@]1(C(=O)Nc4ccccc41)[C@@H]32` (some centres undefined) is “inactive”; for `CN(C)C(=O)Oc1ccc(OCc2cccc[n+]2C)cc1` it is “inactive”; for `CNCC[C@H](Oc1ccc(C(F)(F)F)cc1)c1ccccc1` it is 8.41 µM (active) and 14.6 µM (active).
Same read-out and setting: in the case of `C=CCN1C(=O)NC(=O)/C(=C/c2ccc(OCC(=O)Nc3ccc(C)cc3)cc2)C1=O` it was “inactive”; in that of `CC(=O)Nc1ccccc1C(=O)OCC(=O)c1cccc2ccccc12`, “inactive”; in that of `COc1ccc(CNCCc2c[nH]c3ccccc23)cc1OC`, 18.4 µM (active).
For the compound `c1ccc(C(CN2CCCCC2)c2ccccc2)cc1`, the Potency entry is “inactive”.
For `COC1=C[C@]23CCCN2CCc2cc4c(cc2[C@@H]3[C@@H]1O)OCO4`, the activity change, negative = growth inhibition was -13.2% [at 9.04 µM].
Consider `CCOC(=O)c1ccc(N2C(=O)c3[nH]nc(-c4ccccc4)c3C2c2ccc(C(C)C)cc2)cc1` (centres undefined), for which the Potency is 25.9 µM (active).
The same measure, in the same setting: the entry for `CCc1nnc(NS(=O)(=O)c2ccc(N=Cc3c(O)n(-c4ccccc4)c(=O)[nH]c3=O)cc2)s1` is “inactive”; for `C[C@@H]1CC[C@@]2(OC1)O[C@H]1C[C@H]3[C@@H]4CC=C5C[C@@H](O)[C@H](O)C[C@]5(C)C4CC[C@]3(C)[C@H]1[C@@H]2C` (some centres undefined) it is 18.4 µM (active).
The same measure, in the same setting: the figure for `CO[C@@H]1C[C@@H](C[C@H]2CC[C@H](C)[C@@H]([C@@H](C)C(=O)O)O2)O[C@]2(O[C@](C)([C@H]3CC[C@@](C)(C4OC([C@H]5O[C@@](O)(CO)[C@H](C)C[C@@H]5C)C[C@@H]4C)O3)C[C@H]2C)[C@@H]1C` (some centres undefined) is 0.588 µM (active); for `O=C(CCC(=O)N1C[C@H]2C[C@@H](C1)c1cccc(=O)n1C2)NCc1ccccc1C(F)(F)F` it is “inactive”; for `CC(=NCc1ccc2c(c1)OCO2)c1c(O)[nH]c(=O)[nH]c1=O` it is “inactive”.
Same read-out and setting: the entry for `CC1CCCCN1Cc1cccnc1` (centres undefined) is “inactive”; for `CC(=O)c1ccc(S(=O)(=O)N2CCN(c3nc4c(C)c(C)ccc4cc3C#N)CC2)cc1` it is 12.6 µM (active).
As for `CC(C)c1c(CN(C)C(C)Cc2ccccc2)n(C)n(-c2ccccc2)c1=O` (centres undefined), the Potency result was “inactive”.
Consider `CCOc1ccc(CN(CCCl)CCCl)cc1C(=O)OC`, for which the Potency is 4.11 µM (active).
For `CC(=O)OC1C2(CC3N4C(=O)C5(CO)SSC4(CC31O)C(=O)N5C)OC(C)C(C)(C)C2=O` (centres undefined), the Potency was 0.164 µM (active).
For `CN1CCN(Cc2ccccc2C(F)(F)F)CC1`, the Potency result is “inactive”.
The same measure, in the same setting: in the case of `CC12CN3CC(C)(CN(C1)C3c1cccs1)C2` (centres undefined) it was “inactive”; in that of `O=C(N/N=C/c1c(O)n(Cc2ccccc2)c(=O)[nH]c1=O)c1ccccc1`, “inactive”; in that of `OC(CNC1CCCCC1)c1ccccc1` (centres undefined), “inactive”.
On the same count and under the same terms, the figure for `COC(=O)C1=C(c2ccc(Cl)c(C(F)(F)F)c2)C[C@@H]2CC[C@H]1N2C(=O)NC1CC1` is 10.3 µM (active); for `CCCCCn1c(=O)c(C(=O)Nc2c(C)n(C)n(-c3ccccc3)c2=O)c(O)c2ccccc21` it is 4.61 µM (active).
The same measure, in the same setting: the figure for `Cc1ccc(NC(=O)N(Cc2ccc3c(c2)OCO3)C2CCN(Cc3ccccc3)CC2)cc1F` is 23.1 µM (active); for `N#CC(C#N)=Cc1cc(O)c(O)c([N+](=O)[O-])c1` it is “inactive”; for `O=C(N/N=C/c1c(O)n(C2CC2)c(=S)[nH]c1=O)c1ccccc1Cl` it is “inactive”.
Take `CCN(CC)C(=O)c1ccc(NC(=O)c2cc(-n3cnnc3)ccc2Cl)cc1`: the Potency entry is “inactive”.
`Cc1c(Oc2cc(NN3CCCCC3)c([N+](=O)[O-])cc2[N+](=O)[O-])cccc1[N+](=O)[O-]`: the Potency entry is “inactive”.
The same measure, in the same setting: the entry for `c1cncc(CNC2=NCCC2)c1` is “inactive”; for `CCCCCn1c(=O)c(C(=O)NCc2ccccn2)c(O)c2ccccc21` it is 20.6 µM (active); for `CCOC(=O)CC1=C(C(=O)OCC)C2(C(=O)N1)C(C(=O)OC)=C(N)Oc1ccccc12` (centres undefined) it is “inactive”.
As to `Cc1ccc(C2CN(C)CC2C(=O)c2ccc(F)cc2)cc1` (centres undefined), the Potency entry is “inactive”.
As for `COC(=O)C(O)(c1ccc(NC(=O)c2ccco2)c(OC)c1)C(F)(F)F` (centres undefined), the Potency entry is “inactive”.
Still for that read-out and setting: the entry for `C[C@]12CCC3C(CC[C@H]4[C@H](O)[C@H](O)CC[C@]34C)C1CC[C@@H]2O` (some centres undefined) is “inactive”; for `CC[N+]1(C)CCCC(OC(=O)C(O)(c2ccccc2)c2ccccc2)C1` (centres undefined) it is “inactive”.
The same measure, in the same setting: the figure for `COc1ccc(-n2nnnc2C(c2cccc3ccccc23)N2CCC(n3c(=O)[nH]c4ccccc43)CC2)cc1` (centres undefined) is 16.4 µM (active); for `C=C(C)C1(CCCC)C(=O)NC(=S)NC1=O` it is “inactive”; for `COc1ccccc1NC(=O)N1C[C@@H]2C[C@@H](C1)c1cccc(=O)n1C2` it is “inactive”.
For the compound `CN(C)c1nc(N(C)C)nc(N(C#N)CCCl)n1`, the Potency entry was “inactive”.
Still for that read-out and setting: in the case of `c1ccc(CCN2CCC3(CC2)OCCO3)cc1` it was “inactive”.
Same read-out and setting: the entry for `CC1CCCN1CCC(C(N)=O)(c1ccccc1)c1ccccc1` (centres undefined) is “inactive”; for `CCC/C(=N\O)c1c[nH]c2ccccc12` it is “inactive”; for `C[C@@]12CCC3C(CC[C@@H]4CC(O)CC[C@@]34C)C1CCC2O` (some centres undefined) it is “inactive”.
For `Cc1cc(OCc2cc(C(=O)O)oc2C)c2c3c(c(=O)oc2c1)CCCC3`, the Potency result is “inactive”.
Same read-out and setting: the entry for `CN(C)CCCN=Cc1c(O)n(Cc2ccco2)c(=O)[nH]c1=O` is “inactive”.
For `CN1[C@@H]2CC[C@H]1CC(OC(=O)c1cc(Cl)cc(Cl)c1)C2` (some centres undefined), the Potency was 13.3 µM (active) and 11.9 µM (active).

These data come from PubChem BioAssay AID686978 (National Center for Advancing Translational Sciences (NCATS), 2013).
